HT1080 IDH1KD tx: HT-1080 IDH1 knockdown cell toxicity (counter line) | HT-1080 IDH1 knockdown viability, ATP luminescence, 48 h | actives 2% (n = 360,000) | Potency, µM (highest dose often 46.1 µM), usual class: cytotoxic | AID 686971
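Luminescent ATP read-out (CellTiter-Glo, 10 min at room temperature) after 48 h compound exposure at 37 °C gave viability of IDH1-knockdown HT-1080 cells. Activity was normalised to DMSO and cell-free wells, then fitted as concentration-response curves.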
HT1080NT lethal: kills 2HG-producing HT-1080-NT fibrosarcoma cells; actives 1.6% (n = 360,000); HT-1080-NT fibrosarcoma viability, CellTiter-Glo ATP luminescence, 48 h; AID 686970; Potency, µM (doses to about 46.1 µM), usual class: cytotoxic;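 note: NT is the 2HG producing partner of a matched IDH1 knockdown line; nearly all actives have a fitted effect of over 55% in size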
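HT-1080-NT; 750 cells/well; 5% FBS RPMI; 48 h compound, 37 degrees C; CellTiter-Glo luminescence; curve fitting and curve-class assignment.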
DT40 TDP1 CPT: growth inhibition of DT40 Tdp1-/-;hTDP1 cells with camptothecin (screen for TDP1 inhibitors); chicken DT40 Tdp1-/-;hTDP1 cells + 20 nM CPT, ATP luminescence, 48 h; Potency, µM (series often up to 46.2 µM), actives largely listed as inhibitors; actives 12% (n = 420,000); AID 686979; note: nearly all actives have a fitted effect of over 55% in size
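Chicken DT40 Tdp1-/- cells complemented with human TDP1, 400 cells/well, exposed to compounds plus 20 nM camptothecin for at least 48 h at 37 C; viability read as ATP content by CellTiter-Glo luminescence.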
DT40 TDP1 no CPT: qHTS for Inhibitors of human tyrosyl-DNA phosphodiesterase 1 (TDP1): qHTS in cells in absence of CPT | AID 686978, 2013 | actives 15% (n = 420,000) | Potency, µM (series often up to 46.2 µM), hits mostly inhibitors | DT40 Tdp1-/- hTDP1 cells, no CPT, ATP luminescence, 48 h; note: nearly all actives have a fitted effect of over 55% in size
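DT40 Tdp1-/-;hTDP1 cells, no CPT (DMSO vehicle only), 400 cells/well; compounds pin-transferred; ≥48 hr, 37 °C; CellTiter-Glo 30 min RT dark, luminescence read.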
HepG2 viability: kills HepG2 cells in TGF-b inhibitor counter-screen. HepG2 CAGA-GFP viability, ATP luminescence, 18 h. AID 588856. actives 0.76% (n = 410,000). Potency, µM (highest dose often 46.1 µM), hits mostly cytotoxic
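CellTiter-Glo luminescence gave cytotoxicity after 18 hours at 37 degrees C. The cells were HepG2 CAGA-GFP in 1% FBS DMEM, stimulated with 500 pg/mL TGF-beta after compound addition. %Activity was normalised to no-cell wells (complete cell-killing) and DMSO (no toxicity), and curves were fitted and classified.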
TGFb SMAD3 inh: inhibitors of TGF-b signaling; actives 1.2% (n = 410,000); Potency, µM (doses to about 46.1 µM), actives largely listed as inhibitors; HepG2 CAGA-GFP TGF-b/SMAD3 reporter, GFP fluorescence, 18 h; TGF-beta stimulated, 500 pg/mL final; note: nearly all actives have a fitted effect of over 65% in size
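GFP signal (ex488/em500-530) from TGF-beta-stimulated HEPG2 CAGA-GFP cells, 500 pg/mL final, 18 h at 37 degrees C in DMEM plus 1% FBS, normalized to unstimulated and DMSO-stimulated controls.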
A number is an active result; i = inactive; ? = inconclusive; nt = not tested or not shown; [ ] = dose if it differs, or a comment. An excerpt weighted towards active compounds, which were near 17% of everything screened. Calls come from the whole dose curve; as a rule, active = well fitted curve in the direction sought with a large enough effect; inconclusive = small, poorly fitted or top-dose-only effect, or another doubt; inactive = no such curve, though single readings can be large; an effect the other way counts as inactive or inconclusive.

SMILES | HT1080 IDH1KD tx | HT1080NT lethal | DT40 TDP1 CPT | DT40 TDP1 no CPT | HepG2 viability | TGFb SMAD3 inh
CCOC(=O)[C@]12CCC=C1N(Cc1cccc3ccccc13)C(=O)[C@H](CC(=O)N1CCSCC1)C2 | i | ? | ? | 18.4µM | nt | nt
N#CC1=C(N)Oc2cc(N)ccc2C1c1cccnc1 (centres undefined) | i | i | ? | 16.4µM | i | i
COCCNC(=O)/C(C#N)=C/c1ccc(SC)cc1 | i | i | i | ? | i | i
CN(C)CC1CC/C(=C\c2ccc(O)cc2)C1=O (centres undefined) | 5.2µM | ? | 0.58µM | 1.3µM | i | ?
Cn1c(SCC(=O)N(C2CCCCC2)C2CCCCC2)nnc1-c1cccs1 | i[9.24 µM] | ? | ? | 16µM | i | i
COc1ccc(OCc2nc3ccccc3n2Cc2ccccc2Cl)cc1 | nt | nt | ? | ? | i | ?
COCCNC(=O)C1(C)CCCN(Cc2cc3ccccc3o2)C1 (centres undefined) | i | i | ? | ? | i | i
COc1ccccc1C(=O)Nc1ccc2oc(-c3cccc4c(Br)cccc34)nc2c1 | nt | nt | ? | ? | i | i
O=C1C=C(NCc2ccccc2)c2ccccc2C1=O | 4.6µM | 3.7µM | 5.8µM | 15µM | i | ?
Cc1ccc2nc(N(Cc3cccnc3)C(=O)c3ccco3)sc2c1 | nt | nt | i | i | i | i
O=C(COc1ccccc1/C=C1\SC(=S)NC1=O)Nc1ccc(F)cc1 | ? | ? | ? | 10µM | i | ?
Cc1c(C(=O)N2CCN(C/C=C/c3ccccc3)CC2)oc2c(F)cccc12 | i | i | ? | ? | i | i
Cn1cc(Br)c(C(=O)N/N=C/c2cccc(OC3CSC3)c2)n1 | ? | i | i | ? | i | i
CCCCc1c(C)nc(Nc2ccc(OC)cc2)[nH]c1=O | i | i | ? | 13µM | i | i
CS(=O)(=O)c1ccc(NC(=O)COc2ccccc2C(=O)Nc2ccccc2)cc1 | nt | nt | 20µM | ? | i | i
Cc1ccc(C(=O)Nc2ccc(-c3nc4ccccc4s3)c(O)c2)c(C)c1 | nt | nt | 10µM | ? | i | i
CN(C)c1nc(SCC(=O)Nc2ccc(Cl)c(Cl)c2)nc(N2CCOCC2)n1 | i | i | i | 23µM | i | i
COc1ccccc1CNC(=O)COC(=O)C12CC3CC(CC(O)(C3)C1)C2 | i | i | i | i | i | i
Cc1ccc(S(=O)(=O)SC/C=C/CSS(=O)(=O)c2ccc(C)cc2)cc1 | i | ? | ? | 14.6µM | i | ?
CCc1cccc(NC(=O)Nc2cccs2)c1 | i | i | ? | ? | i | i
CCn1cc2nc(SCC(=O)Nc3ccc(C)cc3)n(Cc3ccc(C)cc3)c(=O)c2n1 | nt | nt | 21µM | 13µM | i | i
CCc1cccc(NC(=S)N(CCCN2CCOCC2)C(C)c2cc3cccc(OC)c3o2)c1 (centres undefined) | i | i | ? | ? | i | i
Cc1cccc(N2CC(C(=O)Nc3ccc4c(c3)OCCO4)CC2=O)c1C (centres undefined) | i | i | i | i | i | i
Cc1cccc(C)c1-n1c(C)nn(Cc2ccc([N+](=O)[O-])cc2)c1=O | i | i | i | ? | i | ?
OCCn1c(-c2ccc3c(c2)OCO3)csc1=Nc1ccccc1 | i | i | 16.4µM | 20.6µM | i | i
SMILES | HT1080 IDH1KD tx | HT1080NT lethal | DT40 TDP1 CPT | DT40 TDP1 no CPT | HepG2 viability | TGFb SMAD3 inh
CCOc1cc(N2CCOCC2)c(OCC)cc1NC(=O)c1ccc(OCc2c(C)noc2C)c(OC)c1 | i | i | 14.6µM | 10.3µM | i | i
COc1ccc(C(=O)O)cc1S(=O)(=O)N1CCSCC1 | i | i | i | i | i | i
CN(C)C(=O)NC(Nc1ccc(Cl)cc1Cl)C(Cl)(Cl)Cl (centres undefined) | i | ? | ? | 18.4µM | i | ?
CCC(c1nnnn1-c1ccc2c(c1)OCCO2)N1CCN(c2ccc(C(F)(F)F)cc2[N+](=O)[O-])CC1 (centres undefined) | i | i | 15µM | 23µM | nt | nt
CCc1nnc(N/N=C/c2ccccc2Cl)n1N | 16µM | ? | i | i | 13µM | 11µM
COc1ccc(C(C)NS(=O)(=O)Cc2ccccc2)cc1 (centres undefined) | i | i | i | i | i | i
CC1=CC(=C(c2ccc(N)cc2)c2ccc(N)cc2)C=CC1=N | nt | nt | 2.7µM | 3µM | i | ?
CC(=O)N(Cc1ccccc1C)c1cccc(C)c1C | i | i | i | i | i | i

Screens as filed in PubChem.
